The record followed here is the supplement of paper PMC10849652.

Holding throughout (assay): log2 fold change, soluble protein after heating vs DMSO (PISA); higher = thermal stabilisation; K562 lysate, 10 uM; active = over 0.2 and 3.5 SD of the protein, either way, in both replicates (recomputed)
Compound in test [1]: C1=CC=C(C=C1)[C@H](COC2=CC3=C(C=C2)NC(=O)N3)NC(=O)C4=CC=CN(C4=O)CC5=CC(=C(C=C5)F)F
In short, it runs like this:
(§1)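 The values are log-two fold changes in thermal stability compared with solvent controls and come from duplicates. They were obtained by TMTpro 16plex LC-MS/MS, with channel sums equalised, on the supernatant after 21,000xg for 90 min. That supernatant came from crude K562 extract at 1 mg/mL protein treated with 10 μM compound for 30 min, heated for 3 min across 48°C-58°C, pooled and brought to 0.5% NP-40 at 4°C.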

Compound in test [2]: CC1=C(SC2=C1C(=N[C@H](C3=NN=C(N32)C)CC(=O)N)C4=CC=C(C=C4)Cl)C
In short, it runs like this: as §1

Compound in test [3]: CC1=C2C(=CC=C1)N=C(N(C2=O)C3=CC=CC=C3C)CN4C=NC5=C(N=CN=C54)N
In short, it runs like this: as §1

Compound in test [4]: Cc1sc2c(c1C)C(c1ccc(Cl)cc1)=N[C@@H](CC(=O)OC(C)(C)C)c1nnc(C)n1-2
In short, it runs like this: as §1

Compound in test [5]: c1ccc([C@@H]2C[C@H]2NC2CCNCC2)cc1
In short, it runs like this: as §1

Targets with a hit are over-represented here; the source holds about 8,800 in all. About 0.5% of all pairs of compound and target were hits. A number with no mark means an inactive call.

UniProt P37268, sequence (P37268 whole entry, looked up): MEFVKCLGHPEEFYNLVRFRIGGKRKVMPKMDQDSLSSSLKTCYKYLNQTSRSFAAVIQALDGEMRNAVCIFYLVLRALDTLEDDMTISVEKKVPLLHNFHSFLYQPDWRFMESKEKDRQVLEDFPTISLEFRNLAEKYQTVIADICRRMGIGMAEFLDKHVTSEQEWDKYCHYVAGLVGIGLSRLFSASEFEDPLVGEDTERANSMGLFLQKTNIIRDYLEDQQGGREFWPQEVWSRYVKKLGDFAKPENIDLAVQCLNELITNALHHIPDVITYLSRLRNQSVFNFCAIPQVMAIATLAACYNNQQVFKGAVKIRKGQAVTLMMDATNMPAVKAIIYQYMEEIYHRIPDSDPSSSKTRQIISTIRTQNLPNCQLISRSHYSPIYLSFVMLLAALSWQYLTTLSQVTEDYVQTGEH
UniProt Q96F86, sequence (Q96F86 whole entry, looked up): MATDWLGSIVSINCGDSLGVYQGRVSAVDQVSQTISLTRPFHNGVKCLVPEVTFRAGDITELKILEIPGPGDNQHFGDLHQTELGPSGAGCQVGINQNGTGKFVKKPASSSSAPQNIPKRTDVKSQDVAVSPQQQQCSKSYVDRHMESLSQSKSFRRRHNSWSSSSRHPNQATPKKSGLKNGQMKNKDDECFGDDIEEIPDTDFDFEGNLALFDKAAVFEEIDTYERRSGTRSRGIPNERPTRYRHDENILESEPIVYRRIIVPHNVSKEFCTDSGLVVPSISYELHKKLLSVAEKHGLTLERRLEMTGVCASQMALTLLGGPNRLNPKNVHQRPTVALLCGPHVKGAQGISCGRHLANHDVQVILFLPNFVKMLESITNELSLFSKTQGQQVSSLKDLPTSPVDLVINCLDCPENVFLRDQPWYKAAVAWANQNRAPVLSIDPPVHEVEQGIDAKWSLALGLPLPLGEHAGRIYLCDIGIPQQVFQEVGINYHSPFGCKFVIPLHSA
UniProt O75071, sequence (O75071 whole entry, looked up): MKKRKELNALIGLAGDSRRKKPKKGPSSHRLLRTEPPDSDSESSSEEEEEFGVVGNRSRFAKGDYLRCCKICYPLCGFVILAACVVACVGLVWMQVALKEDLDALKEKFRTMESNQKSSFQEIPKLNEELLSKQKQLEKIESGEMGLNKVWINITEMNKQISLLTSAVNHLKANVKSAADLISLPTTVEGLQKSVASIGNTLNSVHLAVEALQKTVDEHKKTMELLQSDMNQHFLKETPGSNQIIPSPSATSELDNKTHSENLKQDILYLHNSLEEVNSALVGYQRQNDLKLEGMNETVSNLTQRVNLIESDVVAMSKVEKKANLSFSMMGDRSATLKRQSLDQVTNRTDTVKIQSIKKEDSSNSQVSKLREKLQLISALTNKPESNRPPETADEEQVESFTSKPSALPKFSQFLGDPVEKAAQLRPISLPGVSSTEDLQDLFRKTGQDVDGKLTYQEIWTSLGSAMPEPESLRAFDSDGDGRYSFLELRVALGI
UniProt P51570, sequence (P51570 whole entry, looked up): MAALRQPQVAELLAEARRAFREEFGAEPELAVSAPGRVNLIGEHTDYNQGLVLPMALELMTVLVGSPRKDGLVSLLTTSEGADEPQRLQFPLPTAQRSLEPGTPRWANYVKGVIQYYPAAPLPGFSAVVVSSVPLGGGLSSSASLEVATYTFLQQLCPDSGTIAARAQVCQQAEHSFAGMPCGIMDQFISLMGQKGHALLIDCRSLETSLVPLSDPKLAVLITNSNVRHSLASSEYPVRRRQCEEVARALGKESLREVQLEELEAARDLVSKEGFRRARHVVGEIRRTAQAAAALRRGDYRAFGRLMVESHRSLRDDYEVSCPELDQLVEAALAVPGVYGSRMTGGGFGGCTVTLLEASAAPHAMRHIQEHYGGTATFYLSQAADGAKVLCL
UniProt Q13144, sequence (Q13144 whole entry, looked up): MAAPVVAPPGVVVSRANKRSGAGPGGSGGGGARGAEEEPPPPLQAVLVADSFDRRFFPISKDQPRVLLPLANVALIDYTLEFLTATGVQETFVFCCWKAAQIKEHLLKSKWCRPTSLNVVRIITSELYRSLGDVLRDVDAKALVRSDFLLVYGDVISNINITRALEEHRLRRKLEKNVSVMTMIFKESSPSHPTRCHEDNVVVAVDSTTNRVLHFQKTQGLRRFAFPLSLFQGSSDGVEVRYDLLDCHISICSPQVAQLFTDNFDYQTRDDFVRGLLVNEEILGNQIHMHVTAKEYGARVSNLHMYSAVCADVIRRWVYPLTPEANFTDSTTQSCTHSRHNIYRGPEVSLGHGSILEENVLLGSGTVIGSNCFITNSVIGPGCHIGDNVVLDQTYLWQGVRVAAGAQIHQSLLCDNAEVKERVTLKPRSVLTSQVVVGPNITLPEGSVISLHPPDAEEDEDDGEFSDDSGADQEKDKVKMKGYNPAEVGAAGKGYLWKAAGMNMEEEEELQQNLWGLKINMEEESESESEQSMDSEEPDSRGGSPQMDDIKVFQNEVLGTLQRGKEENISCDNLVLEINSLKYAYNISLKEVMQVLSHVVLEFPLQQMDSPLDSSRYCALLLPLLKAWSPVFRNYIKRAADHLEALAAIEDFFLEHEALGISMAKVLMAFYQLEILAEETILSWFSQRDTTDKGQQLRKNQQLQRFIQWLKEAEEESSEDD
UniProt P51116, sequence (P51116 whole entry, looked up): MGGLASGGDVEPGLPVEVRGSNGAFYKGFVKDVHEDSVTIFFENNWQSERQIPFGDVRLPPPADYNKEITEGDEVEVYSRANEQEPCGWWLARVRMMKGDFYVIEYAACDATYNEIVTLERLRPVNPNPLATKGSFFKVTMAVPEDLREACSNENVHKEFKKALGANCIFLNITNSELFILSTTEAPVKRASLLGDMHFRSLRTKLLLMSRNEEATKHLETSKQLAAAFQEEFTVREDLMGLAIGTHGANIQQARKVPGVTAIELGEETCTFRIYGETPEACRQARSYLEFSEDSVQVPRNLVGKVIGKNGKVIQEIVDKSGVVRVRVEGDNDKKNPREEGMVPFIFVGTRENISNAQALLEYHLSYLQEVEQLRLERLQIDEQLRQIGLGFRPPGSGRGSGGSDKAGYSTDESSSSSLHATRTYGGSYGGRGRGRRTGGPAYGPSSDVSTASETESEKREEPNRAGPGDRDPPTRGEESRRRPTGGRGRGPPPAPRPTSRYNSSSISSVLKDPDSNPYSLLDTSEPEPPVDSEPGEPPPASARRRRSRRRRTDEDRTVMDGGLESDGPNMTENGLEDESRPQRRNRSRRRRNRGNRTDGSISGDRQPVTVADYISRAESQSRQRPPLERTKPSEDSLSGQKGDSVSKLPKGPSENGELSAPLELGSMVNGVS
UniProt Q15717, sequence (Q15717 whole entry, looked up): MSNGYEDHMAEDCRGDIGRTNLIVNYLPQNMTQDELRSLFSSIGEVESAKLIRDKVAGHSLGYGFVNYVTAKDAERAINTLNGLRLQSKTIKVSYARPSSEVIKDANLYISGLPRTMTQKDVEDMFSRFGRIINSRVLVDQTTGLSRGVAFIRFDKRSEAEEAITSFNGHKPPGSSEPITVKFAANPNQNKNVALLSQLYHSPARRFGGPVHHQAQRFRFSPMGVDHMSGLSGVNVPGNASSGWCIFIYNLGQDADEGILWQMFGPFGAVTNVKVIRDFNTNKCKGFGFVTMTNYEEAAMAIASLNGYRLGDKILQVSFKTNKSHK
UniProt Q15723, sequence (Q15723 whole entry, looked up): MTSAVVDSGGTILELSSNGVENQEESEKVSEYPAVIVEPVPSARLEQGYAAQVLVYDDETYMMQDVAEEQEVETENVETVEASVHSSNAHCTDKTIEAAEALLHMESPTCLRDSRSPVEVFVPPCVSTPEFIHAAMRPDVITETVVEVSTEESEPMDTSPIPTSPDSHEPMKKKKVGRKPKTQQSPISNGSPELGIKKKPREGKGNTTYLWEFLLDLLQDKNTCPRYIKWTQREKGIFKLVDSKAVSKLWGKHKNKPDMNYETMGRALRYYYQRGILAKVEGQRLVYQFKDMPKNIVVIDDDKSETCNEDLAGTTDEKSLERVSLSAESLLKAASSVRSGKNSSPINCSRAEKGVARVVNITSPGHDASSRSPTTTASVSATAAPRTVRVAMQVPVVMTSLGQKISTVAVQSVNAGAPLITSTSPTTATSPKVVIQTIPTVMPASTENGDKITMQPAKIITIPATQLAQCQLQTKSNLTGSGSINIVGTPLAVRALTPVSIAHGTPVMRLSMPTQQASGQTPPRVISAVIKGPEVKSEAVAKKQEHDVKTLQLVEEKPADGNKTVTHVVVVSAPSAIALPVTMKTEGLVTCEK
UniProt P23919, sequence (P23919 whole entry, looked up): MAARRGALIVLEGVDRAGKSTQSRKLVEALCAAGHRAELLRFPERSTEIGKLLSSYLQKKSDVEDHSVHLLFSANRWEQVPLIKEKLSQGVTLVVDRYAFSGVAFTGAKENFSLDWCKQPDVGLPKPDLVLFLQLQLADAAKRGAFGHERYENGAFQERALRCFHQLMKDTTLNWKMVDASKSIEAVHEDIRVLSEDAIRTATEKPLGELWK
UniProt Q86UY5, sequence (Q86UY5 whole entry, looked up): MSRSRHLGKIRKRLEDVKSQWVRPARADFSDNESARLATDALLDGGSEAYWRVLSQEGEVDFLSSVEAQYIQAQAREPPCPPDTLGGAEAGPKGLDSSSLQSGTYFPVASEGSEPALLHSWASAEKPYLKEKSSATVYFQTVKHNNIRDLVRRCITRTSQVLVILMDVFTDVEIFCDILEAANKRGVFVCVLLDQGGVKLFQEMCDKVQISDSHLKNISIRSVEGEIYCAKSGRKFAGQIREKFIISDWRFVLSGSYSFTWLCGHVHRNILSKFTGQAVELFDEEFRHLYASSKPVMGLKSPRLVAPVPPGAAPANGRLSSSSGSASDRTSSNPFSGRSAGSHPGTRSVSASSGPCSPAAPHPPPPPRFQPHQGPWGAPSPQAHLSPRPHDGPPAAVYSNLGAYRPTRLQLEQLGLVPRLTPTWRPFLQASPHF
UniProt P60981, sequence (P60981 whole entry, looked up): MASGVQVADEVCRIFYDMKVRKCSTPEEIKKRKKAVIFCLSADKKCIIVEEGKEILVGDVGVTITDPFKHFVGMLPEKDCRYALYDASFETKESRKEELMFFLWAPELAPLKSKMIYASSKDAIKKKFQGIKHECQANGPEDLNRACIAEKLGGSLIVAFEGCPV

With EIF2B5 (UniProt Q13144), the log2 fold change was -0.03 in test [1]; 0.007 in test [2]; 0.019 in test [3]; 0.023 in test [4]; 0.017 in test [5].
For FOXK1 (UniProt P85037), the log2 fold change in test [1] is 0.022; in test [2], 0.017; in test [3] it was -0.001; in test [4], 0.032; in test [5], -0.009.
Regarding GATAD2A isoform 3 (UniProt Q86YP4), the log2 fold change is -0.01 in test [1]; -0.006 in test [2]; 0.032 in test [3]; -0.015 in test [4]; 0.036 in test [5].
Consider EPN2 (UniProt O95208), for which the log2 fold change is -0.012 in test [1]; -0.017 in test [2]; -0.02 in test [3]; -0.084 in test [4]; -0.161 in test [5].
Take EFCAB14 (UniProt O75071): the log2 fold change is 0.099 in test [1]; -0.074 in test [2]; 0.088 in test [3]; -0.014 in test [4]; 0.013 in test [5].
For ENGASE (UniProt Q8NFI3) the same measures were 0.042, 0.017, 0.038, 0.017 and -0.023.
Take GAPVD1 isoform 6 (UniProt Q14C86): the log2 fold change in test [1] is -0.013; in test [2], 0.002; in test [3] it was 0.002; in test [4] it was -0.011; in test [5] it was 0.063.
For FMNL1 isoform 3 (UniProt O95466), the log2 fold change is 0.104 in test [1]; -0.01 in test [2]; 0.057 in test [3]; 0.027 in test [4]; 0.082 in test [5].
EPHX2 (UniProt P34913): the log2 fold change in test [1] was 0.021; in test [2], 0.006; in test [3], 0; in test [4], 0.119; in test [5], -0.012.
For ELAVL1 isoform 2 (UniProt Q15717), in that order: -0.038, 0, -0.017, 0.066 and 0.052.
Regarding FDFT1 (UniProt P37268), the log2 fold change in test [1] was -0.045; in test [2] it was 0.268 (active); in test [3], 0; in test [4], 0.107; in test [5] it was -0.047.
Consider EDC3 (UniProt Q96F86), for which the log2 fold change is 0.036 in test [1]; 0 in test [2]; 0.028 in test [3]; 0.031 in test [4]; 0.008 in test [5].
For GALK1 isoform 2 (UniProt P51570), in that order: 0.014, 0.027, 0.035, 0.006 and 0.073.
For FANCD2 isoform 1 (UniProt Q9BXW9), in that order: -0.002, 0.039, 0.012, -0.018 and -0.054.
On to FARSA (UniProt Q9Y285), for which the log2 fold change in test [1] is 0.028; in test [2], 0.171; in test [3], -0.003; in test [4] it was -0.028; in test [5], -0.009.
For DUS2 (UniProt Q9NX74) the same measures were 0.037, 0.018, -0.018, 0.055 and 0.116.
In the case of EXO5 (UniProt Q9H790), the log2 fold change is 0.033 in test [1] and -0.179 in test [2].
Consider DTYMK (UniProt P23919), for which the log2 fold change in test [1] was -0.041; in test [2], 0.014; in test [3], -0.029; in test [4], -0.096; in test [5], 0.098.
For the target EPB41, A0A2R8Y6D0, the log2 fold change in test [1] is -0.052; in test [2], 0.028; in test [3], -0.071; in test [4], 0.048; in test [5], 0.11.
For FAU (UniProt E9PR30), in that order: 0.001, 0.06, -0.008, 0.018 and 0.135.
For FASTKD5 (UniProt Q7L8L6), in that order: -0.168, -0.056, -0.024, -0.002 and 0.133.
For FLAD1 (UniProt Q8NFF5), the log2 fold change in test [1] is 0.006; in test [2] it was 0.032; in test [3], 0.011; in test [4] it was 0.017; in test [5] it was 0.022.
For FBLL1 (UniProt A6NHQ2) the same measures were -0.017, 0.013, 0.037, -0.002 and -0.062.
For FAM83A (UniProt Q86UY5) the same measures were 0.065, -0.023, 0.063, 0.11 and -0.039.
For ELF2 (UniProt Q15723), in that order: -0.162, -0.074, 0.044, -0.005 and 0.013.
As to DSTN (UniProt P60981), the log2 fold change in test [1] is 0.043; in test [2], -0.051; in test [3] it was -0.016; in test [4], 0.018; in test [5] it was -0.06.
For FXR2 (UniProt P51116), in that order: -0.021, -0.011, 0.032, -0.014 and 0.054.
